Molecules are shown by their SMILES. Hit rate of the full screen: of about 70,000 compounds, about 120 (0.17%) were called active. The sample as a whole holds a higher share of actives than the screen did. Unmarked numbers belong to inactive results. Rule as the data show it: active = inhibition above about 34%; inconclusive = no clear call, values can overlap the other calls; inactive = below about 11%.

Isocitrate dehydrogenase [NADP] cytoplasmic (Homo sapiens), sequence (O75874 whole entry R132H): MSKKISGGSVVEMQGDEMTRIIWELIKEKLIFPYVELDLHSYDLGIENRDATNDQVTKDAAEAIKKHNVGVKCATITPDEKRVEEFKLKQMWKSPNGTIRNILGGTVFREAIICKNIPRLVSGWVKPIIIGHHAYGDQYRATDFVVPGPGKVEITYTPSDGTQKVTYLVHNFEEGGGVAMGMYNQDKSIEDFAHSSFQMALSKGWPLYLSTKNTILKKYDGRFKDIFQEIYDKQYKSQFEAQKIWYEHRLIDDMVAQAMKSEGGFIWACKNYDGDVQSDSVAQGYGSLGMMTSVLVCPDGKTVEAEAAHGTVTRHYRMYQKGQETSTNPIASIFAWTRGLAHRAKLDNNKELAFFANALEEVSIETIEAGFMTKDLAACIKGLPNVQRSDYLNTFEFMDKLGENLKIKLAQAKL

This test has as its target Isocitrate dehydrogenase [NADP] cytoplasmic (Homo sapiens) (UniProt O75874). Put plainly: PubChem AID 624101.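 Also: 0% = DMSO and 100% = no enzyme.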 The following applies: IDH1 R132H reductase, diaphorase/resazurin fluorescence, 60 min; at 10 µM; hits give high values. For orientation: Alamar Blue is a resazurin reagent that responds to reducing activity.
For the compound `O=C(NCC[C@H]1CC[C@H](NC(=O)C2CC2)[C@@H](CO)O1)c1ccc(F)cc1`, the inhibition (commonly the relative decrease from the control value, in per cent) was 0.372%.

In the case of `O=C(NCC[C@@H]1CC[C@H](NS(=O)(=O)c2cccc(F)c2)[C@H](CO)O1)c1cnccn1`, the inhibition is -0.0355%. Turning to `COCCNC(=O)C[C@H]1C=C[C@@H](NS(=O)(=O)c2ccc(C)cc2)[C@@H](CO)O1`, the inhibition was -0.16%. For the compound `COc1ccccc1CNC(=O)C[C@H]1C[C@@H]2c3cc(NC(=O)c4ccc5c(c4)OCO5)ccc3O[C@@H]2[C@H](CO)O1`, the inhibition was -0.69%. Regarding `CO[C@@H]1CN(C)C(=O)c2cc(NC(=O)c3ccccc3F)ccc2OC[C@H](C)NC[C@@H]1C`, the inhibition is 0.217%. `CO[C@@H]1CN(C)C(=O)c2ccc(NS(C)(=O)=O)cc2OC[C@H](C)N(C(=O)C2CC2)C[C@H]1C`: the inhibition is -0.15%. With `CN(C)CC(=O)Nc1ccc2c(c1)[C@H]1C[C@H](CC(=O)NCc3ccccc3)O[C@@H](CO)[C@H]1O2`, the inhibition was -0.369%. `O=C(C[C@H]1C[C@H]2c3cc(NS(=O)(=O)c4ccc(F)cc4)ccc3O[C@H]2[C@H](CO)O1)NCc1cc(F)ccc1F`: the inhibition is -0.236%. Regarding `C[C@@H]1CN([C@@H](C)CO)C(=O)Cc2cc(NC(=O)CCCCCC(=O)Nc3ccccc3N)ccc2O[C@H]1CN(C)C(=O)Nc1ccc(C(F)(F)F)cc1`, the inhibition was 0.304%. `Cc1cccc(S(=O)(=O)N[C@H]2CC[C@@H](CCNS(=O)(=O)c3ccccc3F)O[C@H]2CO)c1`: the inhibition was 0.059%. Regarding `COCCNC(=O)C[C@H]1C[C@H]2c3cc(NS(C)(=O)=O)ccc3O[C@H]2[C@H](CO)O1`, the inhibition is -0.133%. For `CO[C@@H]1CN(C)C(=O)c2cc(NS(=O)(=O)c3ccccc3C)ccc2OC[C@@H](C)N(S(C)(=O)=O)C[C@@H]1C`, the inhibition is -0.22%. For the compound `CO[C@@H]1CN(C)C(=O)c2cc(NC(=O)C3CCOCC3)ccc2OC[C@H](C)N(Cc2cccnc2)C[C@H]1C`, the inhibition is -0.057%. As for `O=C(C[C@H]1CC[C@H](NC(=O)C2CCC2)[C@@H](CO)O1)Nc1nccs1`, the inhibition is 0.192%. For the compound `CO[C@@H]1CN(C)C(=O)c2cc(NS(=O)(=O)CC(F)(F)F)ccc2OC[C@@H](C)N(Cc2ccccn2)C[C@H]1C`, the inhibition was 0.0375%. Consider `C[C@@H]1CN([C@H](C)CO)S(=O)(=O)c2ccc(-c3ccncc3)cc2O[C@@H]1CN(C)C(=O)CN(C)C`, for which the inhibition was 0.556%. Regarding `CCC(=O)Nc1ccc2c(c1)C(=O)N(C)C[C@H](OC)[C@H](C)CN(C(=O)C1CCC1)[C@@H](C)CO2`, the inhibition is 0.203%. For the compound `CCCNC(=O)C[C@H]1C[C@@H]2c3cc(NC(=O)C4CCOCC4)ccc3O[C@@H]2[C@H](CO)O1`, the inhibition was 0.074%.

Turning to `O=C(N[C@H]1CC[C@@H](CCNS(=O)(=O)c2cccc(Cl)c2)O[C@@H]1CO)c1ccccc1`, the inhibition was -0.277%. Take `CO[C@@H]1CN(C)C(=O)c2cc(NC(C)=O)ccc2OC[C@H](C)N(Cc2ccccn2)C[C@H]1C`: the inhibition is 0.0735%. Next, `CO[C@H]1CC[C@@H]2CCOc3c(C#N)cccc3C(=O)N(C)CCCC(=O)N(C)C[C@@H]1O2`: -0.199%; `CCS(=O)(=O)N[C@@H]1CC[C@@H](CC(=O)NCC2CC2)O[C@H]1CO`: -0.0912%. With `O=C(C[C@@H]1C[C@@H]2c3cc(NC(=O)Cc4ccncc4)ccc3O[C@@H]2[C@H](CO)O1)NCc1cccc(F)c1`, the inhibition was 0%. As for `COc1ccc(-c2cn(CC[C@H]3CC[C@@H](N)[C@H](CO)O3)nn2)cc1`, the inhibition was 0.0195%. Next, `CO[C@H]1CN(C)C(=O)c2ccc(NC(=O)Nc3ccc4c(c3)OCO4)cc2OC[C@H](C)NC[C@H]1C`: -0.152%; `CCCC(=O)Nc1ccc2c(c1)C(=O)N(C)C[C@H](OC)[C@@H](C)CN(C(C)=O)[C@H](C)CO2`: 0.373%. For the compound `C/C=C/c1ccc2c(c1)O[C@H](CN(C)C(=O)Cc1ccncc1)[C@@H](C)CN([C@@H](C)CO)S2(=O)=O`, the inhibition was 37.6% (active). The value for `C[C@@H]1CN([C@H](C)CO)S(=O)(=O)c2ccc(C#CCC3CCCC3)cc2O[C@H]1CN(C)Cc1ccc(C(=O)O)cc1` was 45.9% (active); that for `CCCN(C)C[C@@H]1Oc2cc(C#CCc3ccccc3)ccc2S(=O)(=O)N([C@H](C)CO)C[C@@H]1C` was 35.5% (active); that for `CCC(=O)Nc1ccc2c(c1)C(=O)N(C)C[C@H](OC)[C@H](C)CN(C(=O)c1ccccc1F)[C@@H](C)CO2` was -0.083%. Take `CO[C@@H]1CN(C)C(=O)c2ccc(NS(=O)(=O)c3cccc(C)c3)cc2OC[C@@H](C)NC[C@H]1C`: the inhibition was -0.0525%. The value for `CCC(=O)N(C)C[C@H]1Oc2cc(C#CCC(C)C)ccc2S(=O)(=O)N([C@H](C)CO)C[C@H]1C` was -0.831%; that for `CO[C@@H]1CN(C)C(=O)c2cc(NC(=O)Nc3cc(F)ccc3F)ccc2OC[C@H](C)N(C)C[C@@H]1C` was -0.288%. As for `O=C(NCC[C@@H]1CC[C@@H](NS(=O)(=O)c2cccc(F)c2)[C@H](CO)O1)C1CC1`, the inhibition is 0.164%. With `CO[C@@H]1CN(C)C(=O)c2ccc(NC(C)=O)cc2OC[C@@H](C)N(Cc2ccc(-c3ccccn3)cc2)C[C@H]1C`, the inhibition is -0.357%.

Turning to `O=C(C[C@@H]1C=C[C@@H](NC(=O)c2ccccc2)[C@H](CO)O1)NCCc1ccncc1`, the inhibition is 0.0765%.

With `Cc1noc(C)c1NC(=O)N(C)C[C@H]1Oc2ccc(NS(=O)(=O)c3ccc(Cl)cc3)cc2CC(=O)N([C@H](C)CO)C[C@@H]1C`, the inhibition is 0.108%. In the case of `CO[C@H]1CN(C)C(=O)c2cc(NS(=O)(=O)c3ccc(C)cc3)ccc2OC[C@H](C)NC[C@H]1C`, the inhibition is 0.218%. In the case of `Cc1ccc(S(=O)(=O)NCC[C@@H]2CC[C@H](NC(=O)CC3CC3)[C@H](CO)O2)cc1`, the inhibition was -0.044%. Consider `CO[C@@H]1CN(C)C(=O)c2ccc(NS(=O)(=O)c3ccc(Cl)cc3)cc2OC[C@H](C)N(C(=O)NC(C)C)C[C@H]1C`, for which the inhibition was 0.21%.
